Laboratory results from PubChem BioAssay (NCATS).
Results filed as inconclusive are left out. Active and inactive are the calls of the source. Calls come from the whole dose curve; as a rule, active = well fitted inhibition curve with a large enough effect; inconclusive = small, poorly fitted or top-dose-only effect; inactive = flat fitted curve, though single readings scatter.

system: Zika virus NS2B-NS3 protease (linked construct); experiment: Confirmatory screen NINDS AMC qHTS for Zika virus inhibitors (AID 1347152); conditions: Purified linked NS2B-NS3, AMC substrate fluorescence; series mostly up to 56.6 µM; note: nearly all actives have a fitted effect of over 70% in size
Description: Assay Submitters (PI): Avindra Nath, Ph.D., National Institute of Neurological Disorders and Stroke (NINDS), Bethesda, MD Radhakrishnan Padmanabhan, Ph.D., Georgetown University (GU), Washington D.C. Zika Virus causes congenital defects, including microcephaly and is associated with Guillain-Barre syndrome, eningoencephalitis and myelitis in infected adult. […] Using a target-based approach, we hope to establish a screening paradigm to uncover novel, cell-active NS2B-NS3 protease (Zika Virus) specific inhibitors from NCATS' collection of small molecules using qHTS. […] Four assay panel was created to identify potential Zika Virus inhibitors. Namely, (1) GU unlinked NS2B-NS3 AMC tagged protease qHTS, (2) GU unlinked NS2B-NS3 Rhodamine tagged protease qHTS, (3) NINDS linked NS2B-NS3 AMC tagged protease qHTS, (4) NINDS linked NS2B-NS3 Rhodamine tagged protease qHTS. Active compounds were re-acquired and re-screened to confirm inhibition. Inhibitors were further screened against various confirmatory and counterscreens in dose response format. Early Translation Branch (ETB) National Center for Advancing Translational Sciences (NCATS), Rockville, MD National Institute of Health (NIH), Bethesda, Maryland
Materials: For the linked assay, Nath lab (NINDS) provided the purified linked NS2B-NS3 protease which is consists of hydrophilic domain of NS2B linked to the NS3 protease domain by a flexible (-[…]-) linker. Control compound aprotinin is obtained from Thermo Scientific (#78432; Waltham, Massachusetts). NS2B-NS3 AMC substrate (Bz-Nle-Lys-Arg-Arg-AMC; Nle-KRR-AMC) purchased from Bachem (#I-1995; Torrance, CA). Ac-VKTGKR-AMC purchased from Genscript or Bachem, Ac-FAAGKR-AMC purchased from Genscript, Ac-GLVKRR-AMC purchased from Genscript, Ac-LKKR-AMC purchased from Genscript. NINDS AMC linked NS2B-NS3 protease qHTS protocol: Briefly, 3 microL of Zika virus linked NS2B-NS3 protease (1 nM for linked final concentration), in assay buffer (10 mM Tris-HCl pH 8.0 with 0.01% Tween 20) was dispensed into a 1,536-well solid-bottom black plate (Greiner Bio One, Monroe, NC). Twenty-three nL of compounds (final concentration range 7.28 nM to 114 microM) or control Aprotinin (final concentration range 3.47 nM to 114 microM) were transferred via Wako Pin-tool (Wako Automation, Richmond, VA). Samples were incubated (room temperature, protected from light) for 15 minutes followed by a 1 microL AMC substrate addition of (final concentration of 10 microM; Km = 18.3 µM). Plates were then read immediately on a ViewLux High-throughput CCD imager (PerkinElmer, Waltham, MA) equipped with standard UV fluorescence optics (340(30) nm excitation, 450(20) nm emission) then incubated (room temperature, protected from light) for 15 minutes (~20% conversion). The change in fluorescence intensity over the 15-minute reaction period was normalized against no-inhibitor and no-enzyme controls and the resulting percent inhibition data were fitted to a 4-parameter Hill equation. Aprotinin was used as the intraplate control.
Potency is the fitted concentration of half-maximal effect.

Compound | Potency
C=C[C@H]1[C@H](O[C@@H]2O[C@H](CO)[C@@H](O)[C@H](O)[C@H]2O)OC=C(C(=O)OC)[C@H]1CCOC(=O)c1cc(O)c(O)c(O)c1 | inactive
CC1(C)CCC(C)(C)c2cc(C3(c4ccc(C(=O)O)cc4)OCCO3)ccc21 | 44.1 µM (active)
O=C(N/N=C/c1ccc(O)c(O)c1)c1cc2ccccc2cc1O | inactive
COc1cc(Nc2nc3ccccc3nc2NS(=O)(=O)c2ccc(NC(=O)c3ccc(OC)c(C)c3)cc2)cc(OC)c1 | 12.4 µM (active)
CC(C)c1cccc2c(-c3ccccc3)cc(-c3ccc(-c4ccc(C(=O)O)cc4)[nH]3)nc12 | 44.1 µM (active)
O=C(O)Cc1ccc2oc(-c3ccc(NC(=O)/C=C/c4ccc(Br)cc4)c(F)c3)nc2c1 | 15.6 µM (active)
COc1ccc(C(=O)n2c(C)c(Cc3cccc(O[C@@H](C)C(=O)O)c3)c3cc(OC(F)(F)F)ccc32)cc1 | 17.5 µM (active)
CCc1c(-c2ccccc2)c(-c2ccccc2)nn1-c1ccccc1-c1cccc(OCC(=O)O)c1 | 13.9 µM (active)
CC1=C(C(=O)OCc2ccccc2)C(c2ccc(-c3ccccc3)cc2)NC(=O)N1CCCCCC(=O)O (stereo not drawn) | 22.1 µM (active)
CCCCCCOc1cc2c(cc1N(C)c1ncc(C(=O)O)cn1)C(C)(C)CCC2(C)C | 31.2 µM (active)
N#CC(c1ccnc(OCc2ccc(CN3CCOCC3)cc2)n1)c1nc2ccccc2s1 (stereo not drawn) | inactive
O=C(O)/C=C/c1ccc(-c2ccc(O)c(C34CC5CC(CC(C5)C3)C4)c2)cc1 | 35 µM (active)
C=CC/C=C\C/C=C\CCCCCCCc1cccc(O)c1C(=O)O | 10.9 µM (active)
